Our source for the growth inhibition values is PubChem BioAssay (NCI).

Assay [1] is described as follows: NCI Yeast Anticancer Drug Screen. Data for the rad50 strain (AID 155).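 Also: 0% = growth of vehicle-only cultures of the same strain.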 The following applies: S. cerevisiae rad50 strain growth inhibition, hits give high values. An outline of the steps:
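Yeast carrying a defined DNA repair defect were exposed to test compounds, and growth was compared with vehicle-treated controls to give percent inhibition.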

Assay [2] can be described thus: NCI Yeast Anticancer Drug Screen. Data for the mec2-1 strain (AID 157). The note with it: S. cerevisiae mec2-1 strain, hits give high values. An outline of the steps:
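Test agents were screened against the mec2-1 yeast strain, with defined DNA repair or cell cycle alteration. Growth was scored as inhibition against vehicle-only controls.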

Assay [3] in a line: NCI Yeast Anticancer Drug Screen. Data for the sgs1 mgt1 strain (AID 161).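 Also: 0% = growth of cultures given vehicle only.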 The note with it: S. cerevisiae sgs1 mgt1 strain, hits give high values. An outline of the steps:
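Genetically altered yeast, compound exposure, growth inhibition relative to vehicle.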

Assay [4] is described as follows: NCI Yeast Anticancer Drug Screen. Data for the cln2 rad14 strain (AID 165).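 Also: 0% = growth equal to vehicle treated cultures.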 The following applies: S. cerevisiae cln2 rad14 strain, hits give high values. An outline of the steps:
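Growth of compound-exposed yeast (cln2 rad14 genotype) measured and expressed as inhibition relative to vehicle.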

Assay [5] is described as follows: NCI Yeast Anticancer Drug Screen. Data for the bub3 strain (AID 167). The note with it: S. cerevisiae bub3 mutant strain, hits give high values. Put shortly: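 Compounds were applied to a genetically altered yeast strain carrying a cell-cycle control defect. Growth inhibition was scored against vehicle-treated controls.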
The nature of assay [6]: NCI Yeast Anticancer Drug Screen. Data for the mlh1 rad18 strain (AID 175). The note with it: S. cerevisiae mlh1 rad18 strain growth inhibition, hits give high values. Put shortly:
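In this whole-cell yeast screen, a strain with altered DNA damage repair is challenged with compound, and its growth is measured against matched vehicle-treated controls.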

[7] abbreviates: at 5.0 µM (retest, dose inferred, filed as 0.5).
[8] abbreviates: at 50.0 µM (retest, dose inferred, filed as 5.0).

About 79,000 compounds went through this panel and 15% of them were active in at least one assay; those are over-represented in the sample as a whole. Values without a mark were called inactive. The source made the active and inactive calls. Rule as the data show it: active = growth inhibition above about 70%; inactive = the rest.

Regarding `O=C1c2ccccc2C(=O)C2OC12` (stereo not given), the growth inhibition in assay [1] (setting [7]) was 48%; in assay [1] (setting [8]) it was 98% (active); in assay [1] (at 50.0 µM), 93.2% (active); in assay [2] (setting [7]), 48%; in assay [2] (setting [8]) it was 98% (active); in assay [2] (at 50.0 µM) it was 95.1% (active). Moreover, the growth inhibition in assay [3] (setting [7]) was 50%; in assay [3] (setting [8]), 99% (active); in assay [3] (at 50.0 µM), 94.7% (active); in assay [4] (setting [7]), 72% (active); in assay [4] (setting [8]), 99% (active); in assay [4] (at 50.0 µM), 93.3% (active). Also, the growth inhibition in assay [5] (setting [7]) is 73% (active); in assay [5] (setting [8]), 100% (active); in assay [5] (at 50.0 µM), 93.5% (active); in assay [6] (setting [7]), 51%; in assay [6] (setting [8]), 99% (active); in assay [6] (at 50.0 µM), 89.9% (active).

As to `O=C(O)/C=C/C(=O)c1ccc(O)cc1`, the growth inhibition in assay [1] (setting [7]) was 25%; in assay [1] (setting [8]), 97% (active); in assay [1] (at 50.0 µM), 95.7% (active); in assay [2] (setting [7]) it was 9%; in assay [2] (setting [8]), 94% (active); in assay [2] (at 50.0 µM) it was 95.8% (active). Also, the growth inhibition in assay [3] (setting [7]) was 28%; in assay [3] (setting [8]), 93% (active); in assay [3] (at 50.0 µM) it was 94.6% (active); in assay [4] (setting [7]), 7%; in assay [4] (setting [8]), 91% (active); in assay [4] (at 50.0 µM), 91.3% (active). Further, the growth inhibition in assay [5] (setting [7]) was 5%; in assay [5] (setting [8]) it was 95% (active); in assay [5] (at 50.0 µM) it was 92% (active); in assay [6] (setting [7]), 32%; in assay [6] (setting [8]) it was 98% (active); in assay [6] (at 50.0 µM), 96% (active).

Regarding `CN(C)c1ccc(/C=C/C(=O)c2ccc([N+](=O)[O-])cc2)cc1`, the growth inhibition is 38% in assay [1] (setting [7]); 48% in assay [1] (setting [8]); -21.7% in assay [1] (at 50.0 µM); 45% in assay [2] (setting [7]); 42% in assay [2] (setting [8]); -16% in assay [2] (at 50.0 µM). Besides, the growth inhibition was -9% in assay [3] (setting [7]); 24% in assay [3] (setting [8]); -16.7% in assay [3] (at 50.0 µM); 24% in assay [4] (setting [7]); 41% in assay [4] (setting [8]); -4.5% in assay [4] (at 50.0 µM). In addition, the growth inhibition is 21% in assay [5] (setting [7]); 23% in assay [5] (setting [8]); -13.4% in assay [5] (at 50.0 µM); 34% in assay [6] (setting [7]); 45% in assay [6] (setting [8]); -47.2% in assay [6] (at 50.0 µM).

`CCCCCCCCCCCCNCc1ccc(Cl)c(Cl)c1`: the growth inhibition in assay [1] (setting [7]) is 72% (active); in assay [1] (setting [8]), 96% (active); in assay [1] (at 50.0 µM), 99.8% (active); in assay [2] (setting [7]), 91% (active); in assay [2] (setting [8]) it was 98% (active); in assay [2] (at 50.0 µM) it was 99.7% (active). In addition, the growth inhibition is 89% (active) in assay [3] (setting [7]); 98% (active) in assay [3] (setting [8]); 99.8% (active) in assay [3] (at 50.0 µM); 58% in assay [4] (setting [7]); 90% (active) in assay [4] (setting [8]); 99.6% (active) in assay [4] (at 50.0 µM). For the same compound, the growth inhibition in assay [5] (setting [7]) was 76% (active); in assay [5] (setting [8]), 96% (active); in assay [5] (at 50.0 µM), 97% (active); in assay [6] (setting [7]) it was 87% (active); in assay [6] (setting [8]) it was 96% (active); in assay [6] (at 50.0 µM) it was 99.7% (active).

Regarding `O=c1[nH]c(CN2CCCCC2)nn1-c1ccccc1`, the growth inhibition is -1% in assay [1] (setting [7]); 3% in assay [1] (setting [8]); 8.25% in assay [1] (at 50.0 µM); 0% in assay [2] (setting [7]); 3% in assay [2] (setting [8]); 10.1% in assay [2] (at 50.0 µM). Further, the growth inhibition in assay [3] (setting [7]) is -1%; in assay [3] (setting [8]), 1%; in assay [3] (at 50.0 µM) it was 9.75%; in assay [4] (setting [7]), 4%; in assay [4] (setting [8]) it was -1%; in assay [4] (at 50.0 µM) it was 69.4%. Besides, the growth inhibition is 0% in assay [5] (setting [7]); -4% in assay [5] (setting [8]); 14.6% in assay [5] (at 50.0 µM); -2% in assay [6] (setting [7]); 1% in assay [6] (setting [8]); 2.45% in assay [6] (at 50.0 µM).

Regarding `CCC[CH2][Sn]([CH2]CCC)([O]C(=O)C1CCC(=O)N1)[O]C(=O)C1CCC(=O)N1` (stereo not given), the growth inhibition in assay [1] (setting [7]) was 93% (active); in assay [1] (setting [8]), 93% (active); in assay [1] (at 50.0 µM) it was 90.3% (active); in assay [2] (setting [7]) it was 94% (active); in assay [2] (setting [8]), 94% (active); in assay [2] (at 50.0 µM), 90.7% (active). The growth inhibition in assay [3] (setting [7]) is 91% (active); in assay [3] (setting [8]) it was 91% (active); in assay [3] (at 50.0 µM), 90% (active); in assay [4] (setting [7]) it was 96% (active); in assay [4] (setting [8]), 96% (active); in assay [4] (at 50.0 µM), 91% (active). Moreover, the growth inhibition in assay [5] (setting [7]) was 94% (active); in assay [5] (setting [8]), 94% (active); in assay [5] (at 50.0 µM) it was 90.9% (active); in assay [6] (setting [7]), 95% (active); in assay [6] (setting [8]), 95% (active); in assay [6] (at 50.0 µM) it was 88.7% (active).

Turning to `Oc1c(Cl)ccc2cccnc12`, the growth inhibition in assay [1] (setting [7]) is 97% (active); in assay [1] (setting [8]) it was 98% (active); in assay [1] (at 50.0 µM) it was 92% (active); in assay [2] (setting [7]), 98% (active); in assay [2] (setting [8]) it was 99% (active); in assay [2] (at 50.0 µM), 93.8% (active). The growth inhibition in assay [3] (setting [7]) was 91% (active); in assay [3] (setting [8]), 80% (active); in assay [3] (at 50.0 µM), 94.1% (active); in assay [4] (setting [7]), 98% (active); in assay [4] (setting [8]), 97% (active); in assay [4] (at 50.0 µM) it was 92.5% (active). Further, the growth inhibition in assay [5] (setting [7]) was 99% (active); in assay [5] (setting [8]), 99% (active); in assay [5] (at 50.0 µM) it was 92.8% (active); in assay [6] (setting [7]), 95% (active); in assay [6] (setting [8]) it was 98% (active); in assay [6] (at 50.0 µM), 91.7% (active).

With `C=C1C(=O)OC2CC(C)C3C=CC(=O)C3CC12` (stereo not given), the growth inhibition in assay [1] (setting [7]) is 17%; in assay [1] (setting [8]), 55%; in assay [1] (at 50.0 µM), 88.7% (active); in assay [2] (setting [7]) it was 12%; in assay [2] (setting [8]), 50%; in assay [2] (at 50.0 µM), 91.6% (active). Also, the growth inhibition in assay [3] (setting [7]) is 15%; in assay [3] (setting [8]) it was 57%; in assay [3] (at 50.0 µM), 91.3% (active); in assay [4] (setting [7]), 24%; in assay [4] (setting [8]) it was 40%; in assay [4] (at 50.0 µM), 89.3% (active). For the same compound, the growth inhibition is 22% in assay [5] (setting [7]); 72% (active) in assay [5] (setting [8]); 88.2% (active) in assay [5] (at 50.0 µM); 16% in assay [6] (setting [7]); 34% in assay [6] (setting [8]); 90.6% (active) in assay [6] (at 50.0 µM).

`O=[N+]([O-])c1ccccc1N=Nc1c(O)[nH]c2cccc(C(F)(F)F)c12`: the growth inhibition is 50% in assay [1] (setting [7]); 86% (active) in assay [1] (setting [8]); 93.9% (active) in assay [1] (at 50.0 µM); 52% in assay [2] (setting [7]); 81% (active) in assay [2] (setting [8]); 18.5% in assay [2] (at 50.0 µM). The growth inhibition was 60% in assay [3] (setting [7]); 90% (active) in assay [3] (setting [8]); 83.5% (active) in assay [3] (at 50.0 µM); -60% in assay [4] (setting [7]); 92% (active) in assay [4] (setting [8]); 50.2% in assay [4] (at 50.0 µM). Further, the growth inhibition was 47% in assay [5] (setting [7]); 77% (active) in assay [5] (setting [8]); 46.5% in assay [5] (at 50.0 µM); 84% (active) in assay [6] (setting [7]); 97% (active) in assay [6] (setting [8]); 95.1% (active) in assay [6] (at 50.0 µM).

As for `CCCCCCCCCCCN1C(=O)c2ccccc2S1(=O)=O`, the growth inhibition is -3% in assay [1] (setting [7]); 78% (active) in assay [1] (setting [8]); -22.4% in assay [1] (at 50.0 µM); -2% in assay [2] (setting [7]); 54% in assay [2] (setting [8]); 0.5% in assay [2] (at 50.0 µM). The growth inhibition in assay [3] (setting [7]) is 0%; in assay [3] (setting [8]), 80% (active); in assay [3] (at 50.0 µM), -11.4%; in assay [4] (setting [7]), -14%; in assay [4] (setting [8]), 34%; in assay [4] (at 50.0 µM), 58.8%. Besides, the growth inhibition was 0% in assay [5] (setting [7]); 79% (active) in assay [5] (setting [8]); 9.4% in assay [5] (at 50.0 µM); 0% in assay [6] (setting [7]); 95% (active) in assay [6] (setting [8]); 32.4% in assay [6] (at 50.0 µM).
